± gives the standard deviation of the averaged measurements. Of roughly 5,400 targets only a part is listed; those with the largest changes were picked by preference.
Compound: Nc1nc2c(ncn2[C@@H]2O[C@H](COP(=O)(O)OP(=O)(O)OP(=O)(O)O)[C@@H](O)[C@H]2O)c(=O)[nH]1 [guanosine triphosphate]
Assay: NP40-soluble protein abundance relative to vehicle (solubility fold change) (ratio); higher = more soluble protein in presence of GTP
In short: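 Each value is a fold change relative to the detergent-processed vehicle, calculated per replicate from vsn-normalised intensities. Jurkat crude lysate received eight concentrations (0.1 to 10 mM) for 10 min at room temperature and 3 min at 37 °C, then was solubilised in 0.8% NP40 with benzonase (60 min, 4 °C). The ultracentrifuged supernatant was TMT-labelled and run by LC-MS/MS in three independent experiments.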

UniProt Q16643, sequence (Q16643 whole entry): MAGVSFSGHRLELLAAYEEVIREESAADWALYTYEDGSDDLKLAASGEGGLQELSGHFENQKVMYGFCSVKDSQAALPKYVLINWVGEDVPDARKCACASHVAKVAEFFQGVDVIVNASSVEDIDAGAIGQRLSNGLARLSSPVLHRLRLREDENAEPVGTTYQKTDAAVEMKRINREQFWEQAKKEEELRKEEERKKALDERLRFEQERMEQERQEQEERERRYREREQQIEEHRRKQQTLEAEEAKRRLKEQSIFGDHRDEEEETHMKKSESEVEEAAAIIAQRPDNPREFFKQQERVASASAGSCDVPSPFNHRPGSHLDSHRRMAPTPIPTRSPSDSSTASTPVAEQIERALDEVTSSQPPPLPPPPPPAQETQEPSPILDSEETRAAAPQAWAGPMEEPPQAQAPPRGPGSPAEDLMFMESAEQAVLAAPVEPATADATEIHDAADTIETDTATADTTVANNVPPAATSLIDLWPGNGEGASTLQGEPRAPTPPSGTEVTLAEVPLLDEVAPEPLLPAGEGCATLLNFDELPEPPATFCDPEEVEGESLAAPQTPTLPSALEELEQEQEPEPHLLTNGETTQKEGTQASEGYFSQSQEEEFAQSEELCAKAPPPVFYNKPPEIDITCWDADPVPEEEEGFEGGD
UniProt Q8WUR7, sequence (Q8WUR7 whole entry): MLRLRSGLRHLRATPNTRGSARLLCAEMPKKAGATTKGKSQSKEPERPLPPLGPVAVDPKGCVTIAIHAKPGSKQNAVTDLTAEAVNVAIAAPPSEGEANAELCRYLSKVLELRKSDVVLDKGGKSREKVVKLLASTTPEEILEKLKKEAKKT
UniProt Q5JTZ9, sequence (Q5JTZ9 whole entry): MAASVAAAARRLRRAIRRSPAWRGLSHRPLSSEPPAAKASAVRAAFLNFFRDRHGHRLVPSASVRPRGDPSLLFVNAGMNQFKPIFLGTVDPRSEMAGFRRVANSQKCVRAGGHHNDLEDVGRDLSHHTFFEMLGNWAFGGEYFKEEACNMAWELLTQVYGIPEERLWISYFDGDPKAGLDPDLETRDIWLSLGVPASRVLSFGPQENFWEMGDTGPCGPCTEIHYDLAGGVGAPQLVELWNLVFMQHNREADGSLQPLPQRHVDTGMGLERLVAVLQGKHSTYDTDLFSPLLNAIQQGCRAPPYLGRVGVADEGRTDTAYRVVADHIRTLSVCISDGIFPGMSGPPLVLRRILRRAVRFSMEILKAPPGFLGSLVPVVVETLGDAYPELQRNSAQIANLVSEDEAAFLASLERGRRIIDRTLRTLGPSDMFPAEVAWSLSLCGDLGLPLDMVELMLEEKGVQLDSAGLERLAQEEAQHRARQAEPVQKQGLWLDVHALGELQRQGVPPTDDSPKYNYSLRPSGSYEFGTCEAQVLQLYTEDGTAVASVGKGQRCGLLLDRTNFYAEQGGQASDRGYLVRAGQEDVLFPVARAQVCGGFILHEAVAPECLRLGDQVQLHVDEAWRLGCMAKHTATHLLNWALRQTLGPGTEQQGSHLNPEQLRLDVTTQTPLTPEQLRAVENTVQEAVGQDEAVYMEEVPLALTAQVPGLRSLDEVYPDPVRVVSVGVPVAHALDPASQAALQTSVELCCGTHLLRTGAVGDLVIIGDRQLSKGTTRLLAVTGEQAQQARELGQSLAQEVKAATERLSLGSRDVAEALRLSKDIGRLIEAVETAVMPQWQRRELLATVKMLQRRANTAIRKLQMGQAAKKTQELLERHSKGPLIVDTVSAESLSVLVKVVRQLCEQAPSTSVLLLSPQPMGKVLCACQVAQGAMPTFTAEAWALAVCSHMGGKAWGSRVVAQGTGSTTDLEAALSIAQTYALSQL
UniProt Q7L5D6, sequence (Q7L5D6 whole entry): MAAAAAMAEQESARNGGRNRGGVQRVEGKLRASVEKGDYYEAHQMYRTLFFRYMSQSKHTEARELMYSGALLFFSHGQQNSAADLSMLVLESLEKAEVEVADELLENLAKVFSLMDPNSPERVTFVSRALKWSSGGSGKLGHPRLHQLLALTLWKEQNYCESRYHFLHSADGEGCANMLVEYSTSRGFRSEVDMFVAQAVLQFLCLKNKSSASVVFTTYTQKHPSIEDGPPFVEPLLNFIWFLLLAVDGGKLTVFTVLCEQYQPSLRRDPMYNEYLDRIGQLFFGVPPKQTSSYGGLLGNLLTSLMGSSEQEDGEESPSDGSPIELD
UniProt Q13769, sequence (Q13769 whole entry): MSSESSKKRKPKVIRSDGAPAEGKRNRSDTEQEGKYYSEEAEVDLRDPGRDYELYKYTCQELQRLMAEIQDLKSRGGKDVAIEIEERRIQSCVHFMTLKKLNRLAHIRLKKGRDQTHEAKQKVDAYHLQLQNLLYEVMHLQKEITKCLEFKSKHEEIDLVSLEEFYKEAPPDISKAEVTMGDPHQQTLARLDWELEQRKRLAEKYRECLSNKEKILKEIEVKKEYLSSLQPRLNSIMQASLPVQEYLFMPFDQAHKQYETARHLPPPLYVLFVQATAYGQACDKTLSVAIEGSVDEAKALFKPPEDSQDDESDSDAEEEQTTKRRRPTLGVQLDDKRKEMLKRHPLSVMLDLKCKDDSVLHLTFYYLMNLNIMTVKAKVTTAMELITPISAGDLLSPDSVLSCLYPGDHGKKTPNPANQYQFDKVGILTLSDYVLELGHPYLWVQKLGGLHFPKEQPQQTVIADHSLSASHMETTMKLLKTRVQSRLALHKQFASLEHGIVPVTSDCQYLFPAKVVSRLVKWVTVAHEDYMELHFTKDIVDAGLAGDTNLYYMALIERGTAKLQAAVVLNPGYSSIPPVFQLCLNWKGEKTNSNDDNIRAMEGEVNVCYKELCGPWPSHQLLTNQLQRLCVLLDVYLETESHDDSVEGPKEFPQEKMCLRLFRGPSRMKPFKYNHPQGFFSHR
UniProt Q8IW45, sequence (Q8IW45 whole entry): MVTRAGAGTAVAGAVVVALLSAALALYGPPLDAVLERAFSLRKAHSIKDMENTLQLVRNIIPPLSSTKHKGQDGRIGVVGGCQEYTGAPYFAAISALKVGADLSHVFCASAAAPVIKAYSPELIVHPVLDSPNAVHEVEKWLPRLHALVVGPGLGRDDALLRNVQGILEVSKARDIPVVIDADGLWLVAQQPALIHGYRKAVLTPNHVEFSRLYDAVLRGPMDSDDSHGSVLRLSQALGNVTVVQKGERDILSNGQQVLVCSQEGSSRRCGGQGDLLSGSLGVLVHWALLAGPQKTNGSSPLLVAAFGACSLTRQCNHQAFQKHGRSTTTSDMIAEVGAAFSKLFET
UniProt Q16630, sequence (Q16630 whole entry): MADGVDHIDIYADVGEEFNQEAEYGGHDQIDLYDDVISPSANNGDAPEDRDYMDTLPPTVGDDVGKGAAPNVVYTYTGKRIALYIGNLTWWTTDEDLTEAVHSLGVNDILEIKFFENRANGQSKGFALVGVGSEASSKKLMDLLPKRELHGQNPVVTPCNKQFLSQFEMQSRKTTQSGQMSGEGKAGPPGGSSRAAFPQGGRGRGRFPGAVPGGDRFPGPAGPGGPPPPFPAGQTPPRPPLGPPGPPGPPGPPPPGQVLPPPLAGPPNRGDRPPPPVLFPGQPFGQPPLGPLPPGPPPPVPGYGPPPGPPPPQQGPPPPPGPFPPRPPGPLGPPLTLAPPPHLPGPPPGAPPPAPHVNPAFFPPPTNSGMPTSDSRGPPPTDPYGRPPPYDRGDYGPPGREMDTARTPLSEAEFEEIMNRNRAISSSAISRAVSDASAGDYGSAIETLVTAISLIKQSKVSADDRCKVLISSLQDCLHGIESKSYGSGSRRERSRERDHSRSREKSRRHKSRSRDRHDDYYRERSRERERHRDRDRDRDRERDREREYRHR
UniProt Q7KZN9, sequence (Q7KZN9 whole entry): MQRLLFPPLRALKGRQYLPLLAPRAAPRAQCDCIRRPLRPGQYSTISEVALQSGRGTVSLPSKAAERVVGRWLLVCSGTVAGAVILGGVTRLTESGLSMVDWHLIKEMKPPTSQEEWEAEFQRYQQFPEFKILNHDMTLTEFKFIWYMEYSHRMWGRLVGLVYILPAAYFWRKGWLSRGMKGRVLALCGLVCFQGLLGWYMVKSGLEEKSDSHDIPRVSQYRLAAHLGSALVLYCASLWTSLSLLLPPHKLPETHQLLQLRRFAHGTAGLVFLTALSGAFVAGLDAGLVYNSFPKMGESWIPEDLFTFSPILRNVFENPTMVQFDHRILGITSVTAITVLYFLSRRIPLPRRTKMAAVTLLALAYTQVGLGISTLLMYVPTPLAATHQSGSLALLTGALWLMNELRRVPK
UniProt Q8NE71, sequence (Q8NE71 whole entry, one chain of several): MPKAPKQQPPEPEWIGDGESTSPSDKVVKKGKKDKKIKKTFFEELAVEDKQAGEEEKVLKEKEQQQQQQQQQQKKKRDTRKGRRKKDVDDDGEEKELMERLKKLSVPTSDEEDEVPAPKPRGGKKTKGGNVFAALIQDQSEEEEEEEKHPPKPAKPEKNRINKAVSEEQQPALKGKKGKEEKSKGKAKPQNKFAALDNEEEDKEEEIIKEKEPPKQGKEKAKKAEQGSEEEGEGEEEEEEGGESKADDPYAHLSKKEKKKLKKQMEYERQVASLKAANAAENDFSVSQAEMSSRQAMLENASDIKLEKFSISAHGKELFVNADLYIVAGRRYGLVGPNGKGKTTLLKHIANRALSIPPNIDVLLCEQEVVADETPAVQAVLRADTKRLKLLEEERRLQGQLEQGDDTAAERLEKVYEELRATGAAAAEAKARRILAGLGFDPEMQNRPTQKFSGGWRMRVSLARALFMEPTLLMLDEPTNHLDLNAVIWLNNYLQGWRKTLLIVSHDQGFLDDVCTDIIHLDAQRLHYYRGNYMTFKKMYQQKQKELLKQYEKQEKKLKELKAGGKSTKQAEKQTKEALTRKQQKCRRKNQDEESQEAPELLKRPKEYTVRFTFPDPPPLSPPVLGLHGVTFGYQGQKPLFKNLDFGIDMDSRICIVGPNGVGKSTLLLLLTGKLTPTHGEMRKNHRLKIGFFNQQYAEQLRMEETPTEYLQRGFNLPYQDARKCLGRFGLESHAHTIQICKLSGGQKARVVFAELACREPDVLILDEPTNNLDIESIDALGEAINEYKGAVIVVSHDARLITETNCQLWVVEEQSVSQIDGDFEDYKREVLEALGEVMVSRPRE

Target	NP40-soluble protein abundance (concentration: 0.1mM)	NP40-soluble protein abundance (concentration: 0.5mM)	NP40-soluble protein abundance (concentration: 1mM)	NP40-soluble protein abundance (concentration: 2mM)	NP40-soluble protein abundance (concentration: 4mM)	NP40-soluble protein abundance (concentration: 6mM)	NP40-soluble protein abundance (concentration: 8mM)	NP40-soluble protein abundance (concentration: 10mM)
TWF2 (UniProt Q6IBS0)	1.02 ± 0.035	1.09 ± 0.049	1.02 ± 0.017	1.02 ± 0.055	1.03 ± 0.08	1.01 ± 0.013	0.95 ± 0.032	0.951 ± 0.012
BOLA3 (UniProt Q53S33)	0.893 ± 0.02	0.843 ± 0.047	0.962 ± 0.065	0.982 ± 0.03	0.953 ± 0.022	0.966 ± 0.061	0.925 ± 0.09	1.01 ± 0.042
UniProt Q7L5D6|Q7L5D6-2	1.03 ± 0.056	0.98 ± 0.091	0.94 ± 0.047	0.975 ± 0.11	0.963 ± 0.12	0.986 ± 0.1	0.868 ± 0.053	0.887 ± 0.12
ITPK1 (UniProt Q13572)	0.997 ± 0.085	0.965 ± 0.064	0.904 ± 0.095	0.981 ± 0.077	0.981 ± 0.15	0.943 ± 0.18	0.924 ± 0.13	0.953 ± 0.09
UniProt Q16643|Q16643-2|Q16643-3	0.894 ± 0.061	0.888 ± 0.11	0.903 ± 0.11	0.905 ± 0.11	1.08 ± 0.1	1.24 ± 0.11	1.52 ± 0.15	1.81 ± 0.12
UniProt P60228	1.09 ± 0.046	1.08 ± 0.061	1.05 ± 0.098	1.14 ± 0.17	1.32 ± 0.27	1.44 ± 0.33	1.58 ± 0.3	1.75 ± 0.38
THOC5 (UniProt Q13769)	1.18 ± 0.0098	1.35 ± 0.093	1.5 ± 0.18	1.83 ± 0.36	2.21 ± 0.56	2.3 ± 0.66	2.45 ± 0.77	2.37 ± 0.74
UniProt Q13642-1|Q13642-4|Q13642-5	1.07 ± 0.16	1.09 ± 0.17	0.946 ± 0.13	0.921 ± 0.14	0.932 ± 0.12	0.911 ± 0.12	0.952 ± 0.093	0.915 ± 0.15
UniProt P63092-2|P63092-3|P63092|P63092-4	0.973 ± 0.013	0.9607 ± 0.0034	0.922 ± 0.025	0.91 ± 0.024	0.882 ± 0.043	0.882 ± 0.038	0.873 ± 0.026	0.847 ± 0.031
DDX51 (UniProt Q8N8A6)	1.07 ± 0.15	1.11 ± 0.05	1.2 ± 0.08	1.35 ± 0.09	1.64 ± 0.085	1.86 ± 0.21	2.05 ± 0.24	2.1 ± 0.15
AARS2 (UniProt Q5JTZ9)	1.13 ± 0.043	1.02 ± 0.046	0.989 ± 0.052	0.998 ± 0.059	0.98 ± 0.06	0.948 ± 0.04	0.925 ± 0.03	0.925 ± 0.045
NFXL1 (UniProt Q6ZNB6)	1.04 ± 0.079	1.09 ± 0.1	1.05 ± 0.091	1.11 ± 0.067	1.13 ± 0.12	1.16 ± 0.13	1.12 ± 0.12	1.15 ± 0.11
UniProt Q13428|Q13428-3|Q13428-4|Q13428-7	0.975 ± 0.096	1.01 ± 0.085	1.09 ± 0.12	1.09 ± 0.15	1.11 ± 0.16	1.13 ± 0.14	1.17 ± 0.17	1.23 ± 0.23
P86790|P86791 (UniProt P86791+P86790)	1.06 ± 0.015	1.06 ± 0.072	1.03 ± 0.063	0.99 ± 0.038	1.01 ± 0.068	0.948 ± 0.038	0.943 ± 0.029	0.924 ± 0.0097
SLC25A24 (UniProt Q6NUK1)	0.934 ± 0.055	0.93 ± 0.033	0.857 ± 0.039	0.854 ± 0.014	0.837 ± 0.026	0.845 ± 0.024	0.809 ± 0.061	0.817 ± 0.057
UniProt Q7KZN9|Q7KZN9-2	1.07 ± 0.024	1.05 ± 0.11	0.98 ± 0.035	0.961 ± 0.022	0.939 ± 0.052	0.924 ± 0.037	0.907 ± 0.029	0.931 ± 0.042
UniProt Q8IW45|Q8IW45-2	1.01 ± 0.071	0.978 ± 0.074	0.985 ± 0.038	0.945 ± 0.021	0.969 ± 0.013	0.915 ± 0.045	0.954 ± 0.077	0.91 ± 0.035
UniProt Q8WXA9-2	1.02 ± 0.067	1.11 ± 0.044	1.14 ± 0.077	1.12 ± 0.082	1.15 ± 0.067	1.11 ± 0.07	1.18 ± 0.035	1.18 ± 0.1
UniProt Q16630|Q16630-2	1.16 ± 0.012	1.64 ± 0.098	1.95 ± 0.22	2.23 ± 0.3	2.49 ± 0.41	2.58 ± 0.45	2.71 ± 0.58	2.75 ± 0.56
UniProt Q53EL6|Q53EL6-2	0.992 ± 0.14	1.08 ± 0.18	1.12 ± 0.24	1.23 ± 0.34	1.45 ± 0.45	1.66 ± 0.47	1.81 ± 0.48	2.16 ± 0.58
SMC5 (UniProt Q8IY18)	1.026 ± 0.0089	1.06 ± 0.036	1.03 ± 0.025	1.02 ± 0.03	1.009 ± 0.0054	1.04 ± 0.019	1.05 ± 0.031	1.03 ± 0.021
Q5STZ8|Q8NE71 (UniProt Q8NE71)	1.03 ± 0.023	1.02 ± 0.019	0.96 ± 0.053	0.987 ± 0.043	0.993 ± 0.06	0.997 ± 0.046	0.994 ± 0.066	0.984 ± 0.092
NANP (UniProt Q8TBE9)	1.07 ± 0.15	0.981 ± 0.11	0.954 ± 0.14	0.982 ± 0.16	0.904 ± 0.12	0.877 ± 0.14	0.891 ± 0.2	0.861 ± 0.15
UniProt Q6NW34|Q6NW34-2	0.848 ± 0.051	0.888 ± 0.08	0.881 ± 0.074	0.85 ± 0.031	0.839 ± 0.071	0.929 ± 0.032	0.871 ± 0.059	0.93 ± 0.012
UniProt P61962	1.02 ± 0.081	1.08 ± 0.089	0.988 ± 0.07	1.04 ± 0.1	1.02 ± 0.057	1.01 ± 0.092	0.946 ± 0.021	0.964 ± 0.03
C15orf40 (UniProt Q8WUR7)	1.02 ± 0.1	1.02 ± 0.084	1.03 ± 0.034	1.05 ± 0.12	1.04 ± 0.13	1.01 ± 0.097	1.11 ± 0.061	1.17 ± 0.12
PDCD6IP (UniProt Q8WUM4)	0.945 ± 0.046	0.957 ± 0.053	0.943 ± 0.061	0.889 ± 0.075	0.873 ± 0.084	0.895 ± 0.064	0.904 ± 0.053	0.883 ± 0.07
Q5QPL9|Q9UKM9-2|Q9UKM9 (UniProt Q9UKM9)	0.927 ± 0.04	1 ± 0.025	1.07 ± 0.14	1.07 ± 0.2	1.07 ± 0.28	1.05 ± 0.25	1.01 ± 0.24	0.949 ± 0.23
PSMD2 (UniProt Q13200)	1.03 ± 0.077	1.1 ± 0.11	1.01 ± 0.13	1.08 ± 0.19	1.06 ± 0.17	1.08 ± 0.2	1.04 ± 0.16	1 ± 0.15
